Values joined by “and” are separate entries in the source; they are usually repeats but may differ in a detail not shown here. Equal entries are not always repeated. Out of some 5,500 compounds screened, about 2,000 (36%) were called active. Inconclusive results (about 18%) are left out. Rule as the data show it: active = normalized growth mostly below about 0.91 (no sharp cut-off); inconclusive = no clear call, values can overlap the other calls; inactive = mostly above about 0.92. Some of the results follow.
Assay: chemical genetic growth profiling, strain panel (AID 1159580);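 also: tested at 20 µM; growth read once vehicle control cultures reached saturation at 30 °C; 1 = growth at the plate median or of vehicle wells; lower values mean less growth of the strain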
Conditions: S. cerevisiae deletion strains, growth OD

Measured: normalized growth

CC1CNCCN1S(=O)(=O)c1cccc2cnccc12 (stereo unspecified)
inactive: locus YAL013W, strain DEP1, stronger effect = lower value 1.01 and 1 | locus YAL040C, strain CLN3, stronger effect = lower value 1.09 and 0.997 | locus YCL061C, strain MRC1 (second series), stronger effect = lower value 0.998 and 1.01 | locus YDR150W, strain NUM1, stronger effect = lower value 1 | locus YDR363W, strain ESC2, stronger effect = lower value 0.993 and 1.01 | locus YER002W, strain NOP16, stronger effect = lower value 0.988 and 1.01 | locus YGR078C, strain PAC10, stronger effect = lower value 1.01 | locus YMR263W, strain SAP30, stronger effect = lower value 1 | locus YNL153C, strain GIM3, stronger effect = lower value 0.991 | locus YNL175C, strain NOP13, stronger effect = lower value 0.996 and 0.999 | locus YNL197C, strain WHI3, stronger effect = lower value 1.01 | locus YNL224C, strain SQS1, stronger effect = lower value 1.02 | locus YNL322C, strain KRE1, stronger effect = lower value 0.999 | locus YOR083W, strain WHI5 (second series), stronger effect = lower value 1 and 1.03 | locus YPL055C, strain LGE1, stronger effect = lower value 1.01 | locus YPL241C, strain CIN2, stronger effect = lower value 0.996
